# Compound activity (PubChem)
# C diff growth = C. difficile growth inhibition; hit rate 0.25% among 86,000; Clostridium difficile clinical isolate growth, OD600, 24 h; active compounds read low; growth activity, negative = inhibition, % at 16 µg/mL (by protocol);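 active = mean growth activity at or below -80% and every replicate also at or below -80%; inconclusive = mean at or below -80% but some replicate above -80%; inactive = mean growth activity above -80%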;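 also: 0% = DMSO wells and -100% = levofloxacin 16 µg/mL wells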
# T cruzi growth-1 = T. cruzi proliferation inhibition; T. cruzi beta-gal in NIH3T3, GalScreen luminescence, 90 h; inhibition, % at 8.34 µM; hit rate 5.9% among 77,000;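 active = mean inhibition above about 93%, with at least 55% of replicates each passing it, limit read from the data, passing the limit was not always enough; inconclusive = only one of those two conditions holds; inactive = neither condition holds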
# Pf Dd2 inh = P. falciparum Dd2 growth inhibition. SYBR Green, 72 h; active compounds read low. activity change, % at 10 µM. AID 1159554. hit rate 2.3% among 94,000; in the data active = activity change below about -80%; inconclusive = no clear call, values can overlap the other calls
# T cruzi growth-2 = inhibitors of T. cruzi proliferation; shares compounds with T cruzi growth-1; T. cruzi beta-gal in NIH3T3, GalScreen luminescence, 90 h; inhibition, % at 8.35 µM; hit rate 72% among 5,600; AID 651739;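 active = mean replicate inhibition above about 95% and at least 55% of replicates individually reaching it, limit read from the data; inconclusive = only one of the two criteria is met; inactive = neither criterion is met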
# T cruzi growth-3 = blocks T. cruzi growth in NIH3T3 host cells | hit rate 21% among 5,600 | shares compounds with T cruzi growth-1 | inhibition, % at 2.09 µM | T. cruzi beta-gal in NIH3T3, GalScreen luminescence, 90 h;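 active = mean inhibition above about 95%, with at least 55% of replicates also reaching it, limit read from the data; inconclusive = meets just one of the two conditions; inactive = meets neither condition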;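 also: plate controls were neutral control median for no effect and positive control median for full effect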
# 3T3 cytotox = cytotoxicity in mouse NIH/3T3 fibroblasts; hit rate 14% among 5,600; NIH/3T3 viability, CellTiter-Glo ATP luminescence, 90 h; cytotoxicity (signal decrease), % at 8.35 µM; shares compounds with T cruzi growth-1;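 active = mean signal decrease across replicates above about 35% based on untreated-well scatter, with enough replicates individually passing, limit read from the data; inconclusive = no rule stated though some were filed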;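 also: 0% = median of neutral control wells and 100% = median of positive control wells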
# NIH3T3 tox 2 = NIH/3T3 (mouse) viability loss | shares compounds with T cruzi growth-1 | NIH/3T3 viability, CellTiter-Glo ATP luminescence, 90 h | inhibition, % at 24.9 µM | hit rate 56% among 5,600 | AID 651744;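 active = mean loss of cell viability signal at or above a set limit, and enough replicates individually reaching it; inconclusive = meets only the mean limit or only the replicate share; inactive = meets neither condition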;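 also: 0% = median of neutral control wells and 100% = median of positive control wells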
# * marks the source's active call; other numbers are inactive results; ? = inconclusive; . = not tested or not shown. Shown are actives, neighbours in structure and some others; about 6.8% of the full set was active somewhere.
SMILES,C diff growth,T cruzi growth-1,Pf Dd2 inh,T cruzi growth-2,T cruzi growth-3,3T3 cytotox,NIH3T3 tox 2
C[C@@H]1CN([C@H](C)CO)C(=O)c2cccc(NS(=O)(=O)c3ccc(Cl)cc3)c2O[C@H]1CN(C)Cc1ccc(Oc2ccccc2)cc1,15,?,-59,110*,64,-12,24
Cc1noc(C)c1NC(=O)N(C)C[C@@H]1OCCCC[C@@H](C)Oc2ccc(NS(=O)(=O)c3ccc(Cl)cc3)cc2C(=O)N([C@@H](C)CO)C[C@H]1C,-2,-37,8,.,.,.,.
C[C@@H]1CCCCO[C@@H](CN(C)C(=O)Cc2ccccc2)[C@@H](C)CN([C@@H](C)CO)C(=O)c2cc(NC(=O)NC3CCCCC3)ccc2O1,-2,-20,-64,.,.,.,.
O=C(C[C@@H]1CC[C@@H]2[C@H](COC[C@H](O)CN2C(=O)c2ccncc2)O1)NC1CCC1,5,108*,-16,-16,-86,2,-15
CC(C)NC(=O)N1[C@H](CO)[C@@H](c2ccc(-c3ccc(F)cc3)cc2)[C@@H]1C#N,-6,32,-10,.,.,.,.
C[C@H](CO)N1C[C@H](C)[C@@H](CN(C)C(=O)Nc2cccc3ccccc23)OCCCC[C@H](C)Oc2ccc(NS(=O)(=O)c3ccc(Cl)cc3)cc2C1=O,-6,91,-43,.,.,.,.
O=C(N[C@@H]1CC[C@H](CCn2cc(-c3ccccn3)nn2)O[C@H]1CO)c1cccnc1,3,-22,-12,.,.,.,.
OC[C@H]1[C@H](c2ccc(C#Cc3ccccc3)cc2)[C@@H]2CN(CC3CCOCC3)CCCCN12,47,?,-63,106*,56,31,106*
CCCC#Cc1ccc([C@H]2[C@H](CO)N3CCCCN(C(=O)NC4CCCC4)C[C@@H]23)cc1,10,?,-36,86,?,48*,105*
C/C=C/c1ccc(C2[C@@H]3CN(C(=O)Nc4ccc5c(c4)OCO5)C[C@H]2N3)cc1 (stereo partly drawn),-5,.,-37,.,.,.,.
CO[C@@H]1CN(C)C(=O)c2ccc(NC(=O)c3ccccc3)cc2OC[C@@H](C)N(C(=O)C2CC2)C[C@H]1C,-4,.,-2,.,.,.,.
CCCC#Cc1ccc([C@@H]2[C@@H](CO)N(C(=O)C3CCC3)[C@H]2C#N)cc1,-3,92,-35,.,.,.,.
C[C@@H]1CCCCO[C@@H](CN(C)C(=O)C2CCCCC2)[C@@H](C)CN([C@@H](C)CO)C(=O)c2cc(NS(=O)(=O)c3cccs3)ccc2O1,1,110*,-42,46,10,-2,10
CCc1cnc(N2[C@H](CO)[C@@H](c3ccc(C#CC(C)C)cc3)[C@@H]2C#N)s1,-2,99*,-41,101*,104*,-2,52*
O=C(Nc1cc(F)ccc1F)N1CCCCN2[C@H](CO)[C@@H](c3ccc(-c4ccncc4)cc3)[C@H]2C1,2,57,-24,.,.,.,.
C[C@@H]1CN([C@H](C)CO)S(=O)(=O)c2ccc(C#CCN(C)C)cc2O[C@H]1CN(C)C(=O)C1CCCCC1,-2,.,-43,.,.,.,.
C[C@H](CO)N1C[C@H](C)[C@H](CN(C)Cc2ccccc2)Oc2cc(-c3ccncc3)ccc2S1(=O)=O,1,85,-49,.,.,.,.
COc1ccccc1-c1ccc([C@H]2[C@@H](CO)N3CCCCN(C(=O)CN4CCOCC4)C[C@H]23)cc1,-5,62,-33,.,.,.,.
COc1ccccc1C#Cc1ccc([C@@H]2[C@@H](CO)N(C(=O)C3CCC3)[C@H]2C#N)cc1,-6,91,-67,.,.,.,.
O=C(c1ccccc1)N1CC[C@@H]2[C@H]1c1cc(C#Cc3ccccc3F)ccc1N[C@@H]2CO,72,104*,-15,112*,40,-22,8
C[C@@H]1CN([C@@H](C)CO)C(=O)c2cc(NC(=O)NC3CCCCC3)ccc2O[C@@H](C)CCCCO[C@@H]1CN(C)Cc1ccccc1,0,-69,-51,.,.,.,.
CS(=O)(=O)N1[C@H](C#N)[C@@H](c2ccc(C#CC3CC3)cc2)[C@@H]1CO,-3,107*,-24,100*,46,12,-1
CCCNC(=O)N1[C@H](C(=O)N2CCCCC2)[C@@H](CO)[C@@H]2Cn3c(ccc(-c4ccc(F)cc4)c3=O)[C@@H]21,-9,98*,.,17,-19,-14,6
C[C@H](CO)N1C[C@H](C)[C@H](CN(C)S(=O)(=O)c2ccc(F)cc2)Oc2ccc(NC(=O)Nc3ccc(C(F)(F)F)cc3)cc2CC1=O,12,.,-62,.,.,.,.
CN(C)CC#Cc1ccc([C@H]2[C@H]3CN(C(=O)C4CCCC4)CCCCN3[C@H]2CO)cc1,-12,32,14,.,.,.,.
SMILES,C diff growth,T cruzi growth-1,Pf Dd2 inh,T cruzi growth-2,T cruzi growth-3,3T3 cytotox,NIH3T3 tox 2
C[C@@H]1CCCCO[C@H](CN(C)C(=O)NC2CCCCC2)[C@H](C)CN([C@@H](C)CO)C(=O)c2cc(NS(=O)(=O)c3cccs3)ccc2O1,2,-53,-20,.,.,.,.
CCCNC(=O)N1CC2(CCN(C(=O)CN(C)C)CC2)c2c(n(C)c3cc(OC)ccc23)[C@@H]1CO,2,.,-40,.,.,.,.
C[C@@H]1CN([C@@H](C)CO)C(=O)c2cc(NC(=O)Nc3ccccc3)ccc2O[C@@H](C)CCCCO[C@H]1CN(C)Cc1ccc2c(c1)OCO2,21,88,-77,.,.,.,.
COc1ccccc1-c1ccc2c(c1)O[C@@H](CN(C)C(C)=O)[C@@H](C)CN([C@H](C)CO)S2(=O)=O,0,20,9,.,.,.,.
CC(C)NC(=O)Nc1ccc2c(c1)C(=O)N([C@H](C)CO)C[C@H](C)[C@H](CN(C)C(=O)Nc1ccc(F)cc1)OCCCC[C@H](C)O2,3,96*,48,104*,70,-1,-13
C[C@@H]1CCCCO[C@@H](CN(C)Cc2ccccc2)[C@@H](C)CN([C@@H](C)CO)C(=O)c2cc(NC(=O)Nc3ccc(C(F)(F)F)cc3)ccc2O1,29,86,-62,.,.,.,.
COc1ccc(-c2ccc3n(c2=O)C[C@H]2[C@H](CO)[C@@H](C(=O)NCC4CC4)[C@@H]3N2S(C)(=O)=O)cc1,5,46,4,.,.,.,.
CO[C@H](CN(C)C(=O)Nc1ccc(Cl)cc1)[C@@H](C)CN(Cc1ccccc1Cl)[C@@H](C)CO,.,?,-29,109*,67,16,40*
CC(C)CC#Cc1ccc2c(c1)O[C@H](CN(C)Cc1ccccc1)[C@@H](C)CN([C@H](C)CO)S2(=O)=O,12,106*,-71,97*,89,-3,105*
CNC(=O)C[C@@H]1CC[C@@H]2[C@H](COC[C@@H](O)CN2C(=O)Nc2ccc3c(c2)OCO3)O1,3,.,37,.,.,.,.
C[C@@H]1CN([C@H](C)CO)S(=O)(=O)c2ccc(C#Cc3ccccn3)cc2O[C@H]1CN(C)Cc1ccc(F)cc1,-8,127*,-29,104*,91,29,93*
Cc1ccc(S(=O)(=O)N(C)C[C@@H]2OCCCC[C@@H](C)Oc3ccc(NS(=O)(=O)c4ccccc4)cc3C(=O)N([C@H](C)CO)C[C@H]2C)cc1,10,102,-65,.,.,.,.
C[C@@H]1CN([C@@H](C)CO)C(=O)Cc2cc(NC(=O)Cc3cn(C)c4ccccc34)ccc2O[C@@H]1CN(C)C(=O)NC1CCCCC1,3,-14,-38,.,.,.,.
